Assay results from PubChem BioAssay (NCI).
“And” between values parts separate entries of the source, which are not always exact repeats. Identical values can stand only once. The panel holds about 83,000 compounds, 20% with a hit somewhere; the sample as a whole holds those more often.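 Single-concentration screen, 48 h exposure, 96-well plates. Endpoint: percent growth. Below 10 = active.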 Values without a mark were called inactive. The source made the active and inactive calls.

What follows are molecules tested on MDA-MB-468 breast (assay: NCI-60 one-dose screen, 48 h (100 = growth as untreated, 0 = no growth, -100 = all killed)). Details: 10 µM unless noted.

Structure (SMILES)	growth
COc1ccc(Cn2cc(C(=O)Nc3cccnc3Nc3ccccc3)nn2)cc1	92.9%
CC1(C)CC[C@]2(C(=O)O)CC[C@]3(C)C(=CCC4[C@@]5(C)C[C@@H](O)[C@@H]6OC(c7ccccc7O)OC[C@@]6(C)C5CC[C@]43C)C2C1 (stereo not given in full)	69.4%
O=C(Nc1ccc(Oc2ccc(F)cc2)c(Cl)c1)c1cccnc1	57.2%
NC(=N\N=C/c1ccc(Cl)cc1Cl)/C(N)=N\N=C/c1ccc(Cl)cc1Cl	62.8%
CN(Cc1cnc2nc(N)nc(N)c2n1)c1ccc(C(=O)N[C@@H](CCc2nn[nH]n2)c2nn[nH]n2)cc1	52.8%
COc1cccc(-c2nc3sccn3c2-c2ccnc(NCCNC(=O)c3ccccc3)n2)c1	79.4%
CC(C)(C)OC(=O)N1CCc2c(sc3ncnc(N/N=C/c4cccc5ccccc45)c23)C1	5.85% (active)
COc1ccc(-c2c(-c3cc(OC)c4c(c3)OCO4)noc2N)cc1	-2.08% (active)
Fc1ccc(Nc2ncnc3ccc(-c4cnc5[nH]ccc5c4)cc23)cc1Cl	-29.7% (active)
CCCCNC(=O)Oc1ccc(/C(=C(\C)c2ccc(Cl)cc2)c2ccc(OCCN3CCCCC3)cc2)cc1	62.9%
Cn1cc2c(c1)-c1nc(Nc3ccccc3)ncc1CC2	47.6%
O=C1/C(=C\c2ccco2)SC(=S)N1CCc1ccc(O)cc1	54.9%
C=CC(C)C(C)(C)O (stereo not given)	106%
O=c1cc(Cl)[nH]c(=O)[nH]1	101%
Cn1cc(-c2nonc2-c2cn(C)c3ccccc23)c2ccccc21	30.3%
COC12C=C/C(=C(/C(=O)OCc3ccncn3)C(=O)CCCCCCCCC3(OC)C=C/C(=C(/C(=O)OCc4ccncn4)C(=O)CCCCCCCC1)O3)O2	-45.5% (active)
O=c1c2ccccc2oc2ccc(OCCCCCN3CCCCCC3)cc12	49.8%
C=C1C(=O)O[C@H]2[C@H]1CC/C(COC(=O)NCc1cccc(OC)c1)=C\CC[C@@]1(C)O[C@@H]21	-13.2% (active)
CSc1cnc2ccccc2n1	119%
CCOc1nc(-c2ccccc2)cc2c(O)c(C(=O)N/N=C/c3ccccc3O)[nH]c(=O)c12	88.6%

Structure (SMILES)	growth
c1ccc2c(c1)CCN(NCCN1CCCC1)C2	109%
CC1(C)CCC(C)(C)NC(=S)N1	103%
COC(=O)CC[C@@H](C)[C@H]1CC[C@H]2C3CC[C@@H]4C[C@@H]5CC[C@]4(C)[C@@]3(O5)[C@H](Br)[C@@H](Br)[C@]12C (stereo not given in full)	99.5%
O=C1c2cc3c(cc2-c2c1c1ccc(F)cc1c(=O)n2CCCNCCO)OCO3	-70.8% (active)
CCN1CCN(c2nc(NCCNc3ccnc4cc(Cl)ccc34)c3ccccc3n2)CC1	-28.8% (active)
Oc1c(I)cc(I)cc1CN(Cc1ccccn1)Cc1ccccn1	8.74% (active)
O=C(Nc1ccc(N=Cc2ccccc2O)cc1)NC1C=c2ccccc2=CC1 (stereo not given)	87.1%
CN1CCN(Cc2ccc(NC(=O)c3cncc(C#Cc4nc(N)nc5[nH]ncc45)c3)cc2C(F)(F)F)CC1	35.1%
CN1CCN(Cc2ccc(NC(=O)c3cncc(C#Cc4cnccc4C(F)(F)F)c3)cc2C(F)(F)F)CC1	84.4%
C/C(=N\NC(N)=S)c1nnn(-c2ccc([N+](=O)[O-])cc2)c1C	89.3%
Fc1cc(F)cc(C(c2c[nH]c3ccccc23)c2c[nH]c3ccccc23)c1	111%
Cn1c2ccccc2c2c3[nH][nH]c(=O)c3c3c4ccccc4[nH]c3c21	49.5%
CCOC(=O)c1sc(Nc2ccc(Cl)cc2)nc1C	-13.9% (active)
O=C(Nc1cccc(Cl)c1)Nc1nc2cc([N+](=O)[O-])ccc2o1	53.4%
CCCCCCCCCC(=O)NC(C)(C)C(=O)N1CCC[C@H]1C(=O)N[C@@H](CC(C)C)C(=O)N[C@@](C)(CC)C(=O)N[C@@H](CCC(N)=O)C(=O)N[C@H](CCC(N)=O)C(=O)NC(C)(C)C(=O)NC(C)(C)C(=O)N[C@@H](CCC(N)=O)C(=O)N[C@H](CC(C)C)C(=O)N[C@H](CO)CC(C)C	-94.3% (active) and -88.5% (active)
COc1cc(C2Nc3ccccc3S2)cc(CN2CCOCC2)c1O (stereo not given)	26.3%
Cn1cc(-c2csc(-c3cn(C)c4ncccc34)n2)c2ccccc21	18%
c1coc([C@@H]2C[C@@H]3Cc4ccc5ccccc5c4N2O3)c1	89.7%
N=c1c2c(-c3ccccc3)c(-c3ccccc3)oc2ncn1NC(=O)c1cccnc1	105%
Cc1ccnc(NC(c2ccccc2)c2ccc3cccnc3c2O)c1 (stereo not given)	24.9%
